Experimental findings from ChEMBL document CHEMBL3433997, “St. Jude Leishmania screening dataset” (2016) are described below.

The inhibition is the change of the read-out against control, counted positive when it falls.

Type in all cases: functional
Experiment [1] deals with Solute carrier family 2, facilitated glucose transporter member 1 (Homo sapiens) (UniProt P11166). The experiment is described as follows: ST_JUDE_LEISH: Cytotoxicity at 2uM final concentration against transgenic Leishmania Mexicana promastigotes LmGLUT1 that are glucose transport deficient and complemented with the human glucose transporter GLUT1. Activity is measured by DNA content using SYBR green in vitro.

Experiment [2] concerns the target Hexose transporter 1 (Plasmodium falciparum) (UniProt O97467). The experiment in a line: ST_JUDE_LEISH: Cytotoxicity at 2uM final concentration against transgenic Leishmania Mexicana promastigotes LmPfHT that are glucose transport deficient and complemented with the Plasmodium falciparum hexose transporter. Activity is measured by DNA content using SYBR green in vitro.

Experiment [3] deals with Glucose transporter (Leishmania mexicana) (UniProt O61059). The experiment is described as follows: ST_JUDE_LEISH: Cytotoxicity at 2uM final concentration against transgenic Leishmania Mexicana promastigotes LmGT2 that are glucose transport deficient and complemented with the L. Mexicana glucose transporter 2. Activity is measured by DNA content using SYBR green in vitro.

Solute carrier family 2, facilitated glucose transporter member 1 (Homo sapiens), sequence (P11166 whole entry): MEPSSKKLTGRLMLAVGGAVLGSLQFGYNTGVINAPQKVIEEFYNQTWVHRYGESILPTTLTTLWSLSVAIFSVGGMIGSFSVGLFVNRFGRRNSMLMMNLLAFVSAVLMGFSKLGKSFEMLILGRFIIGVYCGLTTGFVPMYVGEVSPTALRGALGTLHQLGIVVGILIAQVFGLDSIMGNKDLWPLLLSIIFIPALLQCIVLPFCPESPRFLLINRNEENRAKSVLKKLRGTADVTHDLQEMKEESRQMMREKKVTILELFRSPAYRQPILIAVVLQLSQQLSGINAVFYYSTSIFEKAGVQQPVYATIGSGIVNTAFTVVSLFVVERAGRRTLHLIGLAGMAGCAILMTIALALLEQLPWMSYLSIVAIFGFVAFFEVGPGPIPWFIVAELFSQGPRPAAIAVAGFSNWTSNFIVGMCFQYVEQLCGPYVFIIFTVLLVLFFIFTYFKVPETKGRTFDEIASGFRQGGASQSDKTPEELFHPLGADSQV

Consider `O=C(NCC1CCC(C(=O)NC2CCCc3ccccc32)CC1)c1ccc(O)c(-c2cccc([N+](=O)[O-])c2)c1` (centres undefined), for which the inhibition in experiment [1] was found to be 3.94%; in experiment [2], 2.12%; in experiment [3], 2.39%.

On to `Nc1ccnc2ccc(OCCCCCCc3ccccc3)cc12`, for which the inhibition in experiment [1] was -1.77%; in experiment [2], -1.93%; in experiment [3] it was -1.14%.

On to `Cc1cccc2nc(-c3cccc(-c4ccc(CNCCNC(=O)c5ccnn5C)cc4)c3)[nH]c12`, for which the inhibition is -1.64% in experiment [1], 0.67% in experiment [2] and -2.92% in experiment [3].

In the case of `NC1CCCN(Cc2cccc(-c3ccc(-c4nc5ccccc5[nH]4)cc3)c2)C1` (centres undefined), the inhibition in experiment [1] was found to be 7.18%; in experiment [2] it was 5.94%; in experiment [3], 8.63%.

As for `COc1ccc(NC(=O)NC2CCN(CCCCCNC(=O)/C=C/c3ccc(Cl)c(Cl)c3)C2)c(OC)c1` (centres undefined), the inhibition in experiment [1] is -1.78%; in experiment [2] it was -1.48%; in experiment [3], 2.83%.

`COc1cc(F)c2ncc(Cl)c([C@H](O)CN3CCC(NCc4cc5c(cn4)OCCO5)CC3)c2c1`: the figures for the inhibition in experiment [1], in experiment [2] and in experiment [3] were 7.62%, 7.47% and 2.15%, respectively.

Take `O=C(/C=C/c1ccc(Cl)c(Cl)c1)N1CCN(C(=O)Nc2ccc(F)c(Cl)c2)CC1`: the inhibition was 9.87% in experiment [1], 8.92% in experiment [2] and 11.1% in experiment [3].

For the molecule `COc1ccc2c(NN=Cc3cccc(F)c3)ccnc2c1`, the inhibition in experiment [1] came out at 2.99%; in experiment [2], 2.22%; in experiment [3], 4.14%.

Take `CS(=O)(=O)CCNCc1nc(-c2ccc3ncnc(Nc4ccc(OCc5ccccc5)c(Cl)c4)c3c2)cs1`: the results for the inhibition in experiment [1], in experiment [2] and in experiment [3] were 4.21%, 3.42% and 2.9%, respectively.

Take `Cc1ccc(S(=O)(=O)NC2CCN(c3ccnc4cc(Cl)ccc34)C2)cc1` (centres undefined): the inhibition in experiment [1] amounted to 3.79%; in experiment [2], 3.39%; in experiment [3], 4.19%.

As to `CCCCN1CCN(c2cc(NS(=O)(=O)c3cccc(C(=O)Nc4ccc(C(F)(F)F)cc4)c3)ccc2OC)CC1`, the inhibition in experiment [1] is 0.33%; in experiment [2] it was -1.12%; in experiment [3] it was -1.22%.

As for `O=C(Nc1cccc(-c2cccc(-c3nc4cc(C(F)(F)F)ccc4[nH]3)c2)c1)c1c[nH]cn1`, the inhibition was 1.86% in experiment [1], 3.96% in experiment [2] and -1.42% in experiment [3].

As for `CC(C)c1ccc(S(=O)(=O)N(c2ccc3c(c2)OCO3)C2CCN(Cc3ccccc3)C2)cc1` (centres undefined), the inhibition in experiment [1] is -0.01%; in experiment [2], -0.17%; in experiment [3], 0.98%.

As for `Clc1ccc(-c2ccc(CNCCCN3CCCC3)cc2)cc1`, the inhibition in experiment [1] was 4.04%; in experiment [2] it was 3.04%; in experiment [3], 3.65%.

In the case of `COc1cc(C(=O)N2COCC(CCCN3CCC(N4CCCC4)CC3)(c3ccc(Cl)c(Cl)c3)C2)cc(OC)c1OC` (centres undefined), the inhibition was 3.3% in experiment [1], 3.39% in experiment [2] and 3.67% in experiment [3].

As to `CCCc1cc(Cc2cnc(N)nc2N)cc(OCCCCCC(=O)O)c1OC`, the inhibition was found to be 1.55% in experiment [1], 0.18% in experiment [2] and 0.67% in experiment [3].

For `COc1ccc2[nH]ccc(=NN=CC=Cc3ccccc3)c2c1`, the values for the inhibition in experiment [1], in experiment [2] and in experiment [3] were -0.13%, 2.19% and -3.26%, respectively.

As to `CCN1CCN(c2cc(C)c3cc(NC(=O)c4cc(OC)cc(OC)c4)ccc3n2)CC1`, the inhibition was -0.26% in experiment [1], 1.03% in experiment [2] and 2.19% in experiment [3].

Take `COc1ccc2nccc([C@@H](O)CN3CCC(NC(=O)c4cc5c(Cl)cc(Cl)cc5[nH]4)CC3)c2c1`: the inhibition was 5.68% in experiment [1], 7.48% in experiment [2] and 0.08% in experiment [3].

Turning to `CCCc1cc(Cc2cnc(N)nc2N)cc(CCC)c1O`, the values for the inhibition in experiment [1], in experiment [2] and in experiment [3] were 2.06%, 1.83% and 1.49%, respectively.

In the case of `CCCN(c1ccc(O)c(CN2CCCCC2)c1)c1ccc([N+](=O)[O-])cn1`, the inhibition in experiment [1] amounted to 1.28%; in experiment [2] it was 0.61%; in experiment [3] it was 1.09%.

In the case of `COc1cccc(-c2nc(Nc3ccncc3)c3ncn(C)c3n2)c1`, the values for the inhibition in experiment [1], in experiment [2] and in experiment [3] were 3.21%, 3.6% and 2.65%, respectively.

As for `Clc1ccc(-c2[nH]c3ccccc3c2CN2CCC(N3CCCCC3)CC2)cc1`, the inhibition came to 15.2% in experiment [1], 14.7% in experiment [2] and 15.2% in experiment [3].

In the case of `COc1cc(NC(=O)Nc2ccc([N+](=O)[O-])cc2OC)c(OC)cc1Cl`, the values for the inhibition in experiment [1], in experiment [2] and in experiment [3] were 16.6%, 9.29% and 5%, respectively.

Consider `c1cc(OCCN2CCCC2)ccc1CNC1CCN(CC2CCCCC2)CC1`, for which the values for the inhibition in experiment [1], in experiment [2] and in experiment [3] were -3.76%, -0.11% and -4.21%, respectively.

With `CC(C)CNCc1cccc(-c2cccc(CN(CCN(C)C)C(=O)Nc3ccccc3)c2)c1`, the figures for the inhibition in experiment [1], in experiment [2] and in experiment [3] were 2.46%, 4.17% and 0.55%, respectively.

Turning to `CCCCCCCN1CC[C@@H](CCCc2ccnc3ccc(OCCCCNC(N)=O)cc23)[C@@H](CC)C1`, the inhibition in experiment [1] was found to be 2.24%; in experiment [2] it was 4.54%; in experiment [3], 2.79%.

For the molecule `Cn1cncc1C(=O)Nc1cccc(-c2csc(-c3nc4ccccc4[nH]3)c2)c1`, the inhibition in experiment [1] was 2.44%; in experiment [2], 3.44%; in experiment [3], 2.3%.

Regarding `CC(=O)Nc1nc(N)c2c(ccc3c2ccn3CC(C)C)n1`, the inhibition in experiment [1] is -2.54%; in experiment [2], -0.46%; in experiment [3], -0.95%.

For the molecule `CCN(CCCN1CCCCC1)c1cc(C)nc(Nc2ccc(C(F)(F)F)cc2)n1`, the inhibition in experiment [1] was 3.6%; in experiment [2], 3.63%; in experiment [3], 3.9%.

Take `COc1ccc(CCNc2nc(NCCc3cnc[nH]3)nc(NCc3cccc4ccccc34)n2)cc1OC`: the values for the inhibition in experiment [1], in experiment [2] and in experiment [3] were 7.46%, 10.1% and 4.1%, respectively.

`CN(C)Cc1cccc2nc(-c3csc(Cc4cc(Cl)ccc4OCc4ccccc4)n3)[nH]c12`: the inhibition in experiment [1] turned out to be 6.3%; in experiment [2] it was 3.36%; in experiment [3] it was 1.88%.

For the molecule `CCOc1ccc2c(=NN=Cc3cccc(OC)c3OC)cc(C)[nH]c2c1`, the inhibition turned out to be 4.91% in experiment [1], 5.53% in experiment [2] and 6% in experiment [3].
